Inconclusive results are not listed. Active and inactive are the calls of the source. Unless noted, calls follow the shape of the full dose curve.
How the values were obtained:
[1] = Nuclear factor erythroid 2-related factor 2/antioxidant responsive element (Nrf2/ARE) small molecule agonists: qHTS cell viability counter screen in human keratinocytes (AID 1919968; active = well fitted curve in the direction sought with a large enough effect in the repeat runs; an effect the other way counts as inactive or inconclusive; also: nearly all actives have a fitted effect of over 55% in size; also: potency is read from the fitted curve at half-maximal effect)
Outline: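 Measured as CellTiter-Fluor fluorescence, this readout tracks cytotoxicity in the same wells as the ARE-luciferase screen. HaCaT reporter cells (1,500/well) received compounds after a 5 h pre-incubation and were exposed for 23 h.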

[2] = Nuclear factor erythroid 2-related factor 2/antioxidant responsive element (Nrf2/ARE) small molecule agonists: luciferase reporter gene qHTS assay in human keratinocytes (AID 1919969); also: nearly all actives have a fitted effect of over 35% in size; also: potency is read from the fitted curve at half-maximal effect
[3] = molecular target: Gonadotropin-releasing hormone receptor (Homo sapiens) (UniProt P30968); experiment: Human gonadotropin-releasing hormone receptor (GnRHR) small molecule agonists, calcium flux assay in GnRHR-HEK293 cells (AID 1920063); also: nearly all actives have a fitted effect of over 35% in size
Outline: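 Fluorescence kinetics (480 nm excitation, 540 nm emission; 3 min, 1 s steps) report calcium mobilisation in human GnRHR-HEK293 cells in agonist mode. Dye incubation: 1 h, 37 C.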

[4] = molecular target: KiSS-1 receptor (Homo sapiens) (UniProt Q969F8); experiment: Human kisspeptin (KISS1R) small molecule agonists, calcium flux assay in KISS1R-HEK293 cells (AID 1920064; active = well fitted curve in the direction sought with a large enough effect in the repeat runs; an effect the other way counts as inactive or inconclusive)
Outline: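 Measures KISS1R agonism through calcium-sensitive dye fluorescence in stably transfected HEK293 cells, read for 3 min after pin-tool compound delivery; 15-point titrations in triplicate.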

[5] = G protein-coupled receptor (GPCR) small molecule agonists, calcium flux assay: HEK293 wild type cell line counter screen (AID 1920065)
Outline: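 Readout: fluorescence at 480 nm excitation/540 nm emission, sampled at 1 s intervals for 3 min. Cells had been cultured 18 h, then dye-loaded 1 h at 37 C before compound or ATP addition.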

[6] = p53 small molecule agonists, cell-based qHTS assay with rat liver microsomes (AID 1963578)
Outline: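 Quantitative HTS of the Tox21 10K library: p53RE-bla cells, rat liver microsomes plus NADPH at 0.5 mg/mL final each, 16 h at 37 C, beta-lactamase fluorescence detection.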

[7] = p53 small molecule agonists, cell-based qHTS assay with human liver microsomes: qHTS cell viability counter screen (AID 1963579); also: nearly all actives have a fitted effect of over 45% in size
Outline: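 Viability of p53RE-bla cells is measured as CellTiter-Glo luminescence following a 16 h, 37 C incubation with compound, liver microsomes from human donors and NADPH.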

[8] = p53 small molecule agonists, cell-based qHTS assay with rat liver microsomes: qHTS cell viability counter screen (AID 1963580); also: nearly all actives have a fitted effect of over 45% in size; also: potency is read from the fitted curve at half-maximal effect
Outline: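 Viability is assessed in parallel with the p53 reporter read: HCT-116 p53RE-bla cells receive compounds plus rat microsomes and NADPH (0.5 mg/mL final apiece), incubate 16 h at 37 C, and then CellTiter-Glo luminescence is recorded.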

[9] = p53 small molecule agonists, cell-based qHTS assay: qHTS cell viability counter screen (AID 1963581); also: nearly all actives have a fitted effect of over 45% in size
Outline: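 In the same plates used for the p53 bla reporter, HCT-116 cells given compounds for 16 h at 37 C received CellTiter-Glo; luminescence was recorded 30 min later at room temperature.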

[10] = p53 small molecule agonists, cell-based qHTS assay (AID 1963582; active = well fitted activation curve with a large enough effect in the signal ratio in the repeat runs, not every such curve was filed as active; the % refers to the signal ratio)
Outline: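 Compounds are pin-transferred in DMSO onto p53RE-bla cells and incubated 16 h at 37 C. The B/G FRET beta-lactamase substrate is then applied for 2 h at RT and fluorescence recorded.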

[11] = molecular target: 5-hydroxytryptamine receptor 2A (Homo sapiens) (UniProt P28223); experiment: 5-hydroxytryptamine receptor 2A (HTR2A) small molecule agonists, cell-based qHTS assay (AID 1963587); also: nearly all actives have a fitted effect of over 30% in size; also: potency is read from the fitted curve at half-maximal effect
Outline: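 CHO cells stably expressing human HTR2A, plated 18 h, loaded with calcium dye 1 h at 37 C. Agonist mode: compounds added and intracellular calcium fluorescence recorded kinetically for 2 min at 1 sec intervals.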

[12] = molecular target: Beta-2 adrenergic receptor (Homo sapiens) (UniProt P07550); experiment: Adrenergic beta2 receptor (ADRB2) small molecule antagonists, cell-based qHTS assay (AID 1963592); also: nearly all actives have a fitted effect of over 50% in size; also: potency is read from the fitted curve at half-maximal effect
Outline: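 Cells (CHO, stable ADRB2 overexpression) incubated 18-20hr at 37C; compounds added from DMSO; agonist mix (1nM isoproterenol, 100uM IBMX, 25uM Ro-20-1724) added; 0.5hr RT; d2-cAMP and anti-cAMP-cryptate added; 1hr RT; 665/615 nm read.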

[13] = molecular target: D(2) dopamine receptor (Homo sapiens) (UniProt P14416); experiment: Dopamine D2 receptor (DRD2) small molecule agonists, cell-based qHTS assay (AID 1963594); also: nearly all actives have a fitted effect of over 35% in size
Outline: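 HEK293 cells stably expressing human DRD2, pre-treated with PDE inhibitor Ro20-1724 (0.1 mM final) and compound 10 min at room temperature, then stimulated with NKH477 (200nM […]) for 30 min. cAMP read by HTRF (665/620 nm).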

[14] = molecular target: D(2) dopamine receptor (Homo sapiens) (UniProt P14416); experiment: Dopamine D2 receptor (DRD2) small molecule antagonists, cell-based qHTS assay (AID 1963595; active = well fitted inhibition curve with a large enough effect in the signal ratio in the repeat runs, with a control signal flat; the % refers to the signal ratio; also: potency is read from the fitted curve at half-maximal effect)
Outline: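 Antagonist mode in DRD2-HEK293 cells: after compound addition with 0.1 mM Ro20-1724, cells received quinpirole (12 nM) and NKH477 (200 nM) for 30 min at room temperature; HTRF cAMP read after 1 h detection.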

[15] = molecular target: 5-hydroxytryptamine receptor 2A (Homo sapiens) (UniProt P28223); experiment: 5-hydroxytryptamine receptor 2A (HTR2A) small molecule antagonists, cell-based qHTS assay (AID 1963586); also: nearly all actives have a fitted effect of over 45% in size; also: potency is read from the fitted curve at half-maximal effect
Outline: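 Antagonist-mode intracellular calcium assay: DOI (4 nM) added after 5 min compound pre-incubation at room temperature to dye-loaded HTR2A-CHO cells. Fluorescence followed for 3 min, sampled every second.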

[16] = molecular target: Muscarinic acetylcholine receptor M1 (Homo sapiens) (UniProt P11229); experiment: Cholinergic receptor muscarinic 1 (CHRM1) small molecule antagonists, cell-based qHTS assay (AID 1963588); also: nearly all actives have a fitted effect of over 40% in size; also: potency is read from the fitted curve at half-maximal effect
Outline: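 CHRM1-CHO calcium-flux assay, antagonist mode. Cells were seeded 18 h, dye-loaded 1 h at 37 C and given compound for 5 min at RT, then acetylcholine was added at 50nM. FDSS fluorescence was read 3 min; 15 concentrations, three runs.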

[17] = molecular target: Muscarinic acetylcholine receptor M1 (Homo sapiens) (UniProt P11229); experiment: Cholinergic receptor muscarinic 1 (CHRM1) small molecule agonists, cell-based qHTS assay (AID 1963589); also: nearly all actives have a fitted effect of over 35% in size
Outline: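 Each compound was tested at 15 concentrations across three independent runs on dye-loaded CHO cells stably expressing human CHRM1, reading intracellular calcium fluorescence kinetically at 1 sec intervals.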

[18] = cAMP Responsive Elements (CRE) small molecule antagonists, cell-based qHTS assay (AID 1963591; active = well fitted inhibition curve with a large enough effect in the signal ratio in the repeat runs, not every such curve was filed as active; the % refers to the signal ratio)
Outline: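 Inhibition of NKH477-driven (0.25 uM final) CRE-beta-lactamase signal in HEK293T cells, 3 h compound exposure at 37 °C, detected by FRET substrate fluorescence.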

[19] = cAMP Responsive Elements (CRE) small molecule agonists, cell-based qHTS assay (AID 1963590)
Outline: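 Cell line: CRE-bla HEK 293T; medium DMEM/10% dialyzed FBS/0.1 mM NEAA/1 mM pyruvate/25 mM HEPES; 3 h compound exposure; beta-lactamase FRET readout after 2 h substrate loading at RT.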

Measured: Potency

D(2) dopamine receptor (Homo sapiens), sequence (P14416 whole entry, looked up): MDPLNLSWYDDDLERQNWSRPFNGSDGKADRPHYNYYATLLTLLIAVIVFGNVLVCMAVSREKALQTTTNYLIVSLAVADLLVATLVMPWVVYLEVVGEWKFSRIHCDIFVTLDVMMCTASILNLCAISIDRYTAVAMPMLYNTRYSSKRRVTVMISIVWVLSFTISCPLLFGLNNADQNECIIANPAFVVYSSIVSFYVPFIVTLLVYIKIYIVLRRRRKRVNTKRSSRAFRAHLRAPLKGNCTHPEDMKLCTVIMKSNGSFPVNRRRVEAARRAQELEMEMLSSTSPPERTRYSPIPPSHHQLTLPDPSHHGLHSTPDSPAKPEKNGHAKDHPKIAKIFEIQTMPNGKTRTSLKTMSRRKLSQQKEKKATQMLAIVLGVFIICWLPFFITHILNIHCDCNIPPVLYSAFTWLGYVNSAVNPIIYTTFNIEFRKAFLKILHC
5-hydroxytryptamine receptor 2A (Homo sapiens), sequence (P28223 whole entry, looked up): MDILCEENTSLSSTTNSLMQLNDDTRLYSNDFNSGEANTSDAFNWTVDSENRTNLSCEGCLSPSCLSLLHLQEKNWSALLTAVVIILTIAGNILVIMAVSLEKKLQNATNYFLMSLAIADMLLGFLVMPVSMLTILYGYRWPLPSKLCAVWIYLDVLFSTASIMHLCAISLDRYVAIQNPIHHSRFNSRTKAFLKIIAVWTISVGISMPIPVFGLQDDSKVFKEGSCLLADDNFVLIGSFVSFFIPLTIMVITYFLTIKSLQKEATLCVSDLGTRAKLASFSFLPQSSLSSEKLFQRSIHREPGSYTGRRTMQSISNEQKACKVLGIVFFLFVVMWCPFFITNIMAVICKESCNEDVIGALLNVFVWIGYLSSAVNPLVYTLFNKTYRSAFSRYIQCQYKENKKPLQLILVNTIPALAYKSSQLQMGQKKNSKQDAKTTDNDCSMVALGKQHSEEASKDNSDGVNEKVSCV
Gonadotropin-releasing hormone receptor (Homo sapiens), sequence (P30968 whole entry, looked up): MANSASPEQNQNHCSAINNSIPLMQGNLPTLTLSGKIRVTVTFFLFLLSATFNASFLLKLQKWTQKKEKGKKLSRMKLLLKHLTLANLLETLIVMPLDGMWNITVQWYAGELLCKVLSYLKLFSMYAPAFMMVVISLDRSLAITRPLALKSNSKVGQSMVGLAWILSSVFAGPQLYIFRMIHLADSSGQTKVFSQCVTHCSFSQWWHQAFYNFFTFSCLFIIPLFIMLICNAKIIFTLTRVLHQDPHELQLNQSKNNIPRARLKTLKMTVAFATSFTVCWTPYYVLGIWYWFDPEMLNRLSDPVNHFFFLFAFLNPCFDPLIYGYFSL
Muscarinic acetylcholine receptor M1 (Homo sapiens), sequence (P11229 whole entry, looked up): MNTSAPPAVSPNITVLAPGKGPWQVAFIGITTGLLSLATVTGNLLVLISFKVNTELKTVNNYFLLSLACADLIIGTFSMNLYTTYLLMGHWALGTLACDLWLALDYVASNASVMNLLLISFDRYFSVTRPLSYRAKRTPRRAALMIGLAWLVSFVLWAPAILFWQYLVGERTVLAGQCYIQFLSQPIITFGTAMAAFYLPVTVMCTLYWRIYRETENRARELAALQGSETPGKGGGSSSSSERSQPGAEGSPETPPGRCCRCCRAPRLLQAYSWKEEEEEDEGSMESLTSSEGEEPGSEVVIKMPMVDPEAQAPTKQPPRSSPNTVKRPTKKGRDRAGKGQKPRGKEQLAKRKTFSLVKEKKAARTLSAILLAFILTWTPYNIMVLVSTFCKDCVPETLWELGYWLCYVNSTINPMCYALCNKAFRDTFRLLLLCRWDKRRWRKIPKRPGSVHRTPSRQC
Beta-2 adrenergic receptor (Homo sapiens), sequence (P07550 whole entry, looked up): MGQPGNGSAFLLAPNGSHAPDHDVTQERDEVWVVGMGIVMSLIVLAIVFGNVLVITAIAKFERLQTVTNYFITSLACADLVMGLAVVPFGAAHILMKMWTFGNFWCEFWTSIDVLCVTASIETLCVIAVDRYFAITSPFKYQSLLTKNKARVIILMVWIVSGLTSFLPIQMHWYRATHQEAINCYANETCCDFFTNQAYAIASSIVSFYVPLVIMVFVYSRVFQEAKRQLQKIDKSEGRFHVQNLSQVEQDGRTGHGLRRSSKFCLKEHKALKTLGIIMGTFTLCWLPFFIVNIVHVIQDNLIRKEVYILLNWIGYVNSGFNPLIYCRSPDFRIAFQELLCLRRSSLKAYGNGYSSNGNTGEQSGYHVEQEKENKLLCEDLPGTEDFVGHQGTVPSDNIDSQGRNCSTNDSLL
KiSS-1 receptor (Homo sapiens), sequence (Q969F8 whole entry, looked up): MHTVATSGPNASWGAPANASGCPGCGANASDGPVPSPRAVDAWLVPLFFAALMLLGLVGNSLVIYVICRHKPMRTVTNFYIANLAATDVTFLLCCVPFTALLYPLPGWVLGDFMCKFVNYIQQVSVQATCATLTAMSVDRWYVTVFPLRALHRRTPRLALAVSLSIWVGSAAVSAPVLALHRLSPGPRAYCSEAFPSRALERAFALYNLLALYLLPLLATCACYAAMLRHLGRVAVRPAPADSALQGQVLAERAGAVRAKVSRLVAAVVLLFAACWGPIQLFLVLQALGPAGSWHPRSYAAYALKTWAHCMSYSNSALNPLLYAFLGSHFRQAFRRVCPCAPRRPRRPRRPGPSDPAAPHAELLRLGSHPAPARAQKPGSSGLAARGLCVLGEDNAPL

O=C1c2ccccc2Cc2ccccc21
active: [2] 61.6 µM
not listed: [15] | [16] | [17] | [18] | [19]
inactive: all other assays above

NC(CSCC(=O)O)C(=O)O (stereo unspecified)
not listed: [19]
inactive: all other assays above

C=C(C)C(=O)OCCOC(=O)CC(C)=O
not listed: [15] | [18] | [19]
inactive: all other assays above

CCOc1ccccc1OCC1CNCCO1 (stereo unspecified)
not listed: [11] | [12] | [13] | [15] | [18]
inactive: all other assays above

Clc1ccc(Nc2nnc(Cc3ccncc3)c3ccccc23)cc1
active: [15] 18.3 µM | [16] 18.3 µM
inactive: all other assays above

CCCCCC1Nc2cc(C(F)(F)F)c(S(N)(=O)=O)cc2S(=O)(=O)N1 (stereo unspecified)
not listed: [15] | [17] | [18] | [19]
inactive: all other assays above

CCCC(CCC)(C(=O)OCC)C(=O)OCC
active: [15] 3.26 µM | [11] 1.69 µM
not listed: [13] | [18]
inactive: all other assays above

COC(=O)c1cc(Cl)ccc1[N+](=O)[O-]
not listed: [11] | [18]
inactive: all other assays above

CCN(CC)c1cccc(O)c1
active: [2] 11.1 µM
inactive: all other assays above

C[C@@H]1C[C@H]2[C@@H]3CCC4=CC(=O)C=C[C@]4(C)[C@@]3(Cl)[C@@H](O)C[C@]2(C)[C@@]1(OC(=O)c1ccco1)C(=O)CCl
not listed: [11] | [19]
inactive: all other assays above

CCCc1ccc(OCC(=O)N2CCN(C(=O)COc3ccc(CCC)cc3OC)CC2)c(OC)c1
inactive: all assays above

CN1CCN(c2ccccc2/C=C2\SCCN(c3ccc(Cl)c(Cl)c3)C2=O)CC1
active: [1] 43.3 µM | [8] 45.8 µM | [16] 7.48 µM | [12] 0.77 µM | [14] 54.5 µM
not listed: [11] | [13]
inactive: all other assays above

CCC(=O)OCCC(C)CCC=C(C)C (stereo unspecified)
not listed: [15] | [19]
inactive: all other assays above

C[C@@H]1C[C@H]2[C@@H]3CCC4=CC(=O)C=C[C@]4(C)[C@@]3(F)[C@@H](O)C[C@]2(C)[C@@]1(O)C(=O)COC(=O)c1ccncc1
not listed: [13] | [15]
inactive: all other assays above

— PubChem BioAssay (Tox21)
